Reference: publication PMC12136788
Changes are numbered by the printed parent chain. Over roughly 5,800 sequences, “enrichment r” has its median near 0.68; the highest 2% begin near 11. Shown is part of a subset that was picked to be rich in the highest values.

T1: UNK ZnF1-6 (called full-length) (human, UniProt Q9C0B0 30-357)
T1 sequence: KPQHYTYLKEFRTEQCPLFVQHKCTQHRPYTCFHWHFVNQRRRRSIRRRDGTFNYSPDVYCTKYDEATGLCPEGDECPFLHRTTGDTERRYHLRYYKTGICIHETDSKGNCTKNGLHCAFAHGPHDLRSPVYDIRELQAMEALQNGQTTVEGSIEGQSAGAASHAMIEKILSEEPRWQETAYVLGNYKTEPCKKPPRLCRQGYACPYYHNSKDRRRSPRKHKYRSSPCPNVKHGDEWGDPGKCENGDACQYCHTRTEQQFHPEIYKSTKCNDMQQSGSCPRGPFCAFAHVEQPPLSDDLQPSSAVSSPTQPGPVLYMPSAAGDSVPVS

B1: ENSG00000107863:be:win_1351|CDS|ENSG00000107863|bound_else_gene|NA|bound_elsewhere_windowed (ssRNA)
RNA: GGGAGUUCUACAGUCCGACGAUCGUCCAGAUACGGCAACGCAGUGUGUCCCAAGAAAGACUGGAAGAUUCUGUGCUAAUGAAGUAUUGUCCAAGAAGUGCAUCUCAAGGAGCACUGACGUCUCCAUCUGUUAGUUUUAGUAAUCAACAGAGGAUUGAGCAUCA
B2: chr10:75150949:75151073:+|CDS|ENSG00000156671|unk|FALSE|unique (ssRNA)
RNA: GGGAGUUCUACAGUCCGACGAUCUGUUCGAAGAUUGGACCCAGAAUACUGGAAGACUAUACUGAGUUGUAUAUAUGUUUUUAUAGUAUUUGGAUUUACAUCUUUCAUUAUGGUUAUAGUCCAUGAGCGAGUGCCUGACAUGCACAACAGAGGAUUGAGCAUCA
B3: ENSG00000107863:be:win_4151|CDS|ENSG00000107863|bound_else_gene|NA|bound_elsewhere_windowed (ssRNA)
RNA: GGGAGUUCUACAGUCCGACGAUCAUUCAGCUACUAGUGACUCAACAAAAUCUAAGGGUUCUUGGGGAUCUGGAAAGGAUCAGUAUAGCAGGGAACUGCUUGUGUCCUCCAUCUUUGCAGCUGCUAGUCGCAAGAGGAAGAAGCCAACAGAGGAUUGAGCAUCA
B4: chr2:224001733:224001845:-|CDS|ENSG00000135919|unk|total|mutant (ssRNA)
RNA: GGGAGUUCUACAGUCCGACGAUCGGCCUCUGUGACGCUGCCUUCCAUCUGCUCCCACUUCAAUCCUCUGUCUCUCGAGGAACCCGGCUCCAACACGGGGAUCCAGGUUUUCAAUCAGAUUGUGAAGUCGAGGCCUCAUGACAACAACAGAGGAUUGAGCAUCA
B5: chr12:122341087:122341188:-|CDS|ENSG00000130779|unk|FALSE|bound_elsewhere (ssRNA)
RNA: GGGAGUUCUACAGUCCGACGAUCAGAAUUUGCUGAACUAAAAACACAAAUAGAGAAAAUGAGACUAGAUUACCAACACGAAAUAGAAAAUUUGCAGAAUCAACAAGACUCUGAACGGGCUGCCCAUGCUAAAGAGAUGGAAGCCAACAGAGGAUUGAGCAUCA
B6: chr13:52036708:52036809:-|3pUTR|ENSG00000197168|unk|FALSE|unique (ssRNA)
RNA: GGGAGUUCUACAGUCCGACGAUCGUAGAACUUUUGAAUAUAGCCAUUAAUAUUUUUACUUUAAAGUUUCUAUUAAGAAAUCUUAGGCCGGGCAGUCUCAUCACUUUGGGAGGCCAAGGCAGGCAGAUCAUGAGGUCAGGAGUUCAACAGAGGAUUGAGCAUCA
B7: chr7:107202531:107202632:-|3pUTR|ENSG00000164597|msi1|total|mutant (ssRNA)
RNA: GGGAGUUCUACAGUCCGACGAUCUAUUCUGAGAACUCAUAAAUAAAAUUCAGCCAAGAUUAAUCAAUCAAUCAAUCAAUCAGCCGACGUCAGAGAUAAGCAACUUUUUUUUCCAUUUAUUUGAAAUAAUAUACAAGAAUACCGCAACAGAGGAUUGAGCAUCA
B8: ENSG00000070961:be:win_5751|3pUTR|ENSG00000070961|bound_else_gene|NA|bound_elsewhere_windowed (ssRNA)
RNA: GGGAGUUCUACAGUCCGACGAUCCUAAAAAUUGACCCUAUCAACUGGAGAGCCCACAAGGCAUAGGGAAUAGAGAAAAGGGAAAUGUUUUCAGUUUUCUUUUUUAUUUUGGUUAUGCUUAAAUAUGAAUGUAAUUACCAAAAGCAACAGAGGAUUGAGCAUCA
B9: chr10:11920118:11920232:-|3pUTR|ENSG00000151461|unk|FALSE|unique (ssRNA)
RNA: GGGAGUUCUACAGUCCGACGAUCGUAGUAUAUUUAGUCGGAGAGCACAUCUGUAUGCGACAACUUGAUUACAUCUUUUUUUCUAGCUAUUUUGCAUUUUUUCUUUUACCAUGUUUCAGUUUCUGCAUGUAGAUUUAAAUAAAACAACAGAGGAUUGAGCAUCA
B10: chr8:58582127:58582250:+|3pUTR|ENSG00000137575|unk|FALSE|bound_elsewhere (ssRNA)
RNA: GGGAGUUCUACAGUCCGACGAUCUUCAUAUUACUUUAGUUCUAUAGCAUACUUGCAUCUUUAACAUGCUAUCAUAGUACAUUUAGAAUGAUUGCCUUUGAUUUUUUUUUUAAAUUCUGUGUGUGUGUGUGUAAAAUGCCAAUUCAACAGAGGAUUGAGCAUCA
B11: chr6:152987361:152990084:-|three_prime_utr|ENSG00000112031|control|control|control (ssRNA)
RNA: GGGAGUUCUACAGUCCGACGAUCAGAUUAUCUACUGGAUGAACUUGUACAGUCAUUGAAGGAAUACGCCGAUUAUGAAUCUUUAGUAGAAAUUAUUUCCCAAAAAGUUUAAGUUGAUUUGUUAUUUAUAGACUUUCGUAGCUUCAACAGAGGAUUGAGCAUCA
B12: chr3:68976711:68977116:-|CDS|ENSG00000163378|control|control|control (ssRNA)
RNA: GGGAGUUCUACAGUCCGACGAUCCUUUUUAGGAAUACCAAAGUUUUCAACUUUUUCAGCUUUAGAAUUUGUAAAUAUUUUUGUAGAAUAUCAUAUGACUGUAAUUCCAGAGUGUUCCAACUUGUUUAUGAUAUAUUUGGGUAACAACAGAGGAUUGAGCAUCA
B13: chr20:13714314:13714426:-|3pUTR|ENSG00000089048|unk|FALSE|unique (ssRNA)
RNA: GGGAGUUCUACAGUCCGACGAUCUUUUUCUAGCCAUAAAGGAUGGAAGUCAAGAACUUUUUGUUGUUUAGUCAUGUUAAGUAUAGUUUAUGAAAUUAACUUGUAAAUAAAAGUGUAAAAUAUUUUCAUUAUUUUGUAUAGCACCAACAGAGGAUUGAGCAUCA
B14: chr10:62806226:62806343:+|3pUTR|ENSG00000181915|unk|FALSE|unique (ssRNA)
RNA: GGGAGUUCUACAGUCCGACGAUCCUACCCCUUAGUUAAAUAGGGUUUAUUUUCCACUCAUGCCCUUAUGCCUUUUUUUCUUAUAGUUUUUUAACUUAUUGACUGUGCAUGACCCAGUGGUUUGAAUUGUUUUUAGUUCAAGUCCAACAGAGGAUUGAGCAUCA
B15: chr21:14371318:14371404:-|3pUTR|ENSG00000155304|msi1_unk|FALSE|overlapping (ssRNA)
RNA: GGGAGUUCUACAGUCCGACGAUCUAUGAAUAACAAUCUGAAGUCUUUUCAUAAAAAAAAUUAAUAAACUUUAGUUGUACAUUUAGCCAGUGUUAUUUGAAGUAUGUAACUUUUAAAAUAUUAAGUGUCUUGUAUGAUUAGAAUCAACAGAGGAUUGAGCAUCA
B16: chr12:39553730:39553837:-|3pUTR|ENSG00000173208|unk|FALSE|unique (ssRNA)
RNA: GGGAGUUCUACAGUCCGACGAUCGAAGUAUGUUAAGCUAAGCACAGAGAAAAAAAGGCAGCAAGACAUGUUUUAUAAGAUUUUAGCAUUAAGGAAGUAUAUGAUCUGACUUUUCAGAAGAAAAUAAACAAAUGCAUUAUGUAACAACAGAGGAUUGAGCAUCA
B17: chr13:52036708:52036809:-|3pUTR|ENSG00000197168|unk|total|mutant (ssRNA)
RNA: B6 RNA with U25C, A26C, U40C, A41C, U83C, A84C

These binders were tested against T1, UNK ZnF1-6 (called full-length) (assay: nsRBNS (natural sequence RNA bind-n-seq); RBNS binding buffer (assumed for nsRBNS): 25 mM Tris pH 7.5, 150 mM KCl, 3 mM MgCl2, 0.01% Triton X-100, 500 ug/ml BSA, 20 U/ml SUPERase-In, 4 C; UNK is unkempt and MSI1 is Musashi-1; names of the RNAs are library labels; protein concentration not given here; high values mean tight binding).
Work on B1 yielded a binding signal of 4.38 enrichment R.
In the case of B2, the binding signal is reported as 0.389 enrichment R.
In the case of B3, the binding signal is reported as 0.489 enrichment R.
B4 showed a binding signal of 0.666 enrichment R.
Work on B5 yielded a binding signal of 8.87 enrichment R.
Binder B6 has a binding signal of 21 enrichment R.
In the case of B7, the binding signal is reported as 1.94 enrichment R.
B8 showed a binding signal of 0.412 enrichment R.
For B9, the binding signal was 21.9 enrichment R.
B10 showed a binding signal of 5 enrichment R.
Binder B11 has a binding signal of 1.84 enrichment R.
Binder B12 has a binding signal of 9.89 enrichment R.
Work on B13 yielded a binding signal of 62.3 enrichment R.
Work on B14 yielded a binding signal of 15.8 enrichment R.
Binder B15 has a binding signal of 1.48 enrichment R.
For B16, the binding signal was 0.997 enrichment R.
Binder B17 has a binding signal of 2.85 enrichment R.
